Experimental data taken from PubChem BioAssay AID1794842 (National Center for Advancing Translational Sciences (NCATS), 2023).
The whole screen tested about 2,800 compounds, of which fewer than 10 were called active. Calls come from the whole dose curve; as a rule, active = well fitted curve in the direction sought with a large enough effect; inconclusive = small, poorly fitted or top-dose-only effect, or another doubt; inactive = no such curve, though single readings can be large or run the other way. A selection follows.

Target: Metallo-beta-lactamase type 2 (Klebsiella pneumoniae) (UniProt C7C422)
Assay: qHTS to identify inhibitors of the New Delhi Metallo-beta-lactamase (NDM): Meropenem screen against the machine-based learning selections. Note: % of control where 0% means no effect.
Settings: Purified NDM-1, meropenem hydrolysis, absorbance 300 nm; series mostly up to 38.4 µM; activity change, negative = inhibition: at the top concentration
From the text: Assay Submitter (PI): James Inglese Ph.D., Patricia Dranchak Ph.D., Mahesh Aitha Ph.D. Assay Development and Screening Technology Laboratory (ADST) National Center for Advancing Translational Sciences (NCATS), Rockville, MD National Institute of Health (NIH), Bethesda, Maryland The metallo-beta-lactamases (MBL) are a main antibiotic resistance mechanism evolved by bacteria. There is an urgent clinical need for MBL inhibitors to mitigate this growing threat. To support a machine-based learning study, qHTS has been used to experimentally test inhibitors identified by prediction tools.
PROTOCOL TABLE (as described by Inglese et al., 2007) SEQUENCE No. (e.g., 1, 2, 3, etc.); […] (e.g., enzyme, Incubation, Reagent, etc.); VALUE; DESCRIPTION Primary Screen 1; NDM-1; 4 uL of 3 nM enzyme [2 nM final] in 50 mM HEPES (pH 7.0), 1 uM […], 0.01% Tween20; Use BioRaptr to dispense into two sets of Aurora black, clear bottom high base 1536-well plates 2; Compounds; 23 nL; Use Pin Tool (Wako) to transfer DMSO control and library compounds in DMSO 3; Incubate; >30 min 4a; Reagent; 2 uL of 50 uM nitrocefin [16.7 uM final] to one set of assay plates 4b; Reagent; 2 uL of 150 uM meropenem [50 uM final] to second set of assay plates 5a; Incubate; 15 min 5b; Incubate; 30 min 6a; Detector; Absorbance at 485 nm (bandwidth = 5 nm, 25 flashes/well) on Tecan Infinity 6b; Detector; Absorbance at 300 nm (bandwidth = 5 nm, 25 flashes/well) on Tecan Infinity NOTES (numbers refer to sequence above) 1; Column 1 of each plate received assay buffer without enzyme and columns 2-48 received enzyme for a final assay concentration of 2 nM. 2; Control plate contained DMSO in columns 1, 2, 3, and 4. 3; Compound interaction with enzyme. 4; Nitrocefin and meropenem substrates were prepared in the same assay buffer as step 1 for a final assay concentration of 16.7 uM and 50 uM, respectively, and added to all wells across respective sets of assay plates. 5; Default reader settings were applied for absorbance read at 485 nm (nitrocefin) or 300 nm (meropenem), bandwidth = 5 nm, 25 flashes/well. References: Inglese J, Shamu CE, Guy RK. 2007. Reporting data from high-throughput screening of small-molecule libraries. Nat Chem Biol. doi:10.1038/nchembio0807-438 Yasgar A, Shinn P, Jadhav A, Auld D, Michael S, Zheng W, Austin CP, Inglese J, Simeonov A. 2008. Compound Management for Quantitative High-Throughput Screening. J Lab Autom 13:79 - 89. doi:10.1016/j.jala.2007.12.004

Metallo-beta-lactamase type 2 (Klebsiella pneumoniae), sequence (C7C422 whole entry, looked up): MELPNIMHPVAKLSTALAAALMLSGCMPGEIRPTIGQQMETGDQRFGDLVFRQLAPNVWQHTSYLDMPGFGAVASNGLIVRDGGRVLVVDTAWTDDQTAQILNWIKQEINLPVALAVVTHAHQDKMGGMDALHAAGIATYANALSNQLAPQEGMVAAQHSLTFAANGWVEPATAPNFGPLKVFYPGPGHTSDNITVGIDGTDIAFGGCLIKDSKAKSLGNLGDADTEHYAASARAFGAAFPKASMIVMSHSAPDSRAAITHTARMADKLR

Activity change, negative = inhibition, inactive:
CCCCCC(=O)Nc1nc2c(s1)C[C@@H]1[C@](C)(CO)[C@H](O)CC[C@@]1(C)[C@@H]2CC(=O)NCc1ccccc1 0.525%
CC[C@H]1CN(S(=O)(=O)c2c(C)noc2C)CC[C@H]1CC(=O)NCc1ccco1 1.93% [at 57.5 µM]
CC(C)c1noc([C@@H]2C[C@H](NC(=O)Nc3ccc(F)cc3)CN2C)n1 -1.13% [at 57.5 µM]
COCCNC(=O)C[C@@H]1C[C@H]2O[C@H](CNC3CCCCC3)[C@@H](O)[C@H]2O1 0.285% [at 57.5 µM]
O=C(CSc1ccncc1)N1CCN2C(=O)N(Cc3ccccc3)C(=O)[C@H]2C1 27.2% [at 57.5 µM]
OC[C@H]1C[C@@H](NCc2cccc3c2OCO3)[C@H](O)[C@@H]1O 7.96% [at 76.7 µM]
c1ccc(-c2cnc(Nc3ccncc3)c3c2CCO3)cc1 10.6% [at 76.7 µM]
CCC[S+](=O)([O-])N1CCN(C(=O)N2CC3CC(C2)[C@H]2CCCC(=O)N2C3)CC1 (some centres undefined) -3.2%
O=C(O)c1cc(-c2cccc(CO)c2)cc(S(=O)(=O)N2CCOCC2)c1 1.88%
COc1ccc(C2Cn3nnc(C(=O)N4CCN(C(=O)c5cc(F)ccc5Cl)CC4)c3CO2)cc1 (centres undefined) -0.346%
Cc1ccccc1Nc1cnc2ccc(-c3cccc(CO)c3)nn12 63.5% [at 57.5 µM]
COc1ccccc1C(O)c1nc(Nc2ccncc2)n[nH]1 (centres undefined) 13.5% [at 57.5 µM]
OC[C@]12CCCN[C@@H]1CCN(Cc1cccc(-c3ccccn3)c1)C2 1.81%
COC(=O)c1ccc2c(c1)nc1n2[C@@H](CNC(=O)NC2CCCCC2)COC1 -0.992% [at 57.5 µM]
COc1cccc(CN[C@@H]2CCC[C@@H](C(=O)NC3CCOCC3)CC(=O)N(C)C2)c1 1.5% [at 57.5 µM]
COCCNC(=O)[C@H]1CCC[C@H]1NC(=O)c1ccc(OC)cc1 0.0448%
CCS(=O)(=O)N1CCC(Cc2nc(-c3cccnc3)n[nH]2)C1 (centres undefined) 0.912%
C=CCc1cc(C2CC(=O)Nc3[nH]ncc32)cc(OCC)c1OC (centres undefined) 1.43%
O=C1CC(c2ccccc2)N(C(=O)C2CC2)CCCN(C(=O)NCc2ccccc2)CCN1 (centres undefined) 0.78%
O=C(NC[C@H]1OC[C@@H](NCc2cnc[nH]2)[C@@H]1O)C1CCCC1 10.9% [at 57.5 µM]
COc1cccc(-c2cnc3[nH]cc(CC(=O)NCc4cccnc4)c3c2)c1 -0.122% [at 57.5 µM]
Cn1ccc(NC(=O)c2cnc3c(c2)N([S+](=O)([O-])c2cccnc2)CCC3)n1 3.56% [at 57.5 µM]
CCOc1cc(=O)n2c(c1C(=O)N1CCN(c3ccc(F)cc3)CC1)CCCC2 2.67%
CC1=C[C@@H](CNC(=O)Cc2ccccc2)[C@H](C(C)C)C[C@H]1Cc1nc2ccncc2[nH]1 49.5% [at 57.5 µM]
Oc1ccccc1CN1CCNc2cnc(-c3ccccc3)cc2C1 10.3% [at 57.5 µM]
CN1C(=O)[C@@H]2C[C@@H](O)CN2C2(CN(CC3CCCCC3)C2)C1=O -2.35% [at 57.5 µM]
O=C(O)c1cccc(CN2CCN(c3ccc4nccn4n3)CC2)n1 52.5%
CCn1ccc(C(=O)N2CC(c3nnc(-c4ccc(C)cc4)o3)C3(CCOCC3)C2)n1 (centres undefined) -0.487%
O=C(Nc1ccsc1)N[C@H]1C[C@H]2C(=O)NC[C@@H](CCC(=O)N3CCCCC3)N2C1 6.97% [at 57.5 µM]
O=C(Cc1ccccc1F)N1CCC(Oc2ncccc2C(=O)N2CCCCC2)C1 (centres undefined) -2.69%
CC1=C[C@@H](CNCc2ccncc2)[C@H](C(C)C)C[C@H]1Cc1nnc(-c2ccc(C)cc2)o1 0.0973% [at 57.5 µM]
Cc1ccccc1-c1[nH]nc2ncc(-c3ccccc3O)nc12 0.134% [at 57.5 µM]
CN1CCCC2(CCN(S(=O)(=O)c3ccc(F)c(F)c3F)C2)C1=O (centres undefined) -0.416%
CN1CCC(N2CCC[C@H]2C(=O)NCc2cc3n(n2)CCCNC3)CC1 44.8%
O=C(O)C1(Oc2ccc3ccccc3c2)CCN(Cc2ccsc2)CC1 -0.232%
COc1cccc(CN2CCCC3(CCN(C(=O)c4ccc(OC)nc4OC)C3)C2)c1 (centres undefined) -0.954%
COc1ccc(-c2noc([C@@H]3C[C@@H](O)CN3Cc3ncc[nH]3)n2)cc1 -1.76% [at 57.5 µM]
CC(C)(O)CCc1cccc(C(=O)NCCNc2cccnc2)c1 6.29%
COc1cccc(S(=O)(=O)N2C[C@@H](C)[C@](O)(C3CCC3)C2)c1 -1.22%
O=C(O)[C@@H]1CN(C(=O)c2ccc(=O)[nH]c2)C[C@H]1c1ccc2c(c1)OCO2 4.89%
COC[C@H]1CCCN1Cc1nc(C2(O)CCN(Cc3ccccc3O)CC2)cs1 38.3% [at 57.5 µM]
O=C(NCc1ccccc1)N1CCCCC1c1nc(-c2cnccn2)n[nH]1 (centres undefined) 32.3%
CN1CC2(CCN(C(=O)c3ccccc3-c3nn[nH]n3)CC2)CC1C(=O)O (centres undefined) 57.1%
Nc1ccsc1C(=O)N[C@H](Cc1ccncc1)C1CC(O)C1 (some centres undefined) 49.4%
O=C(NC[C@H]1O[C@@H](CC(=O)N2CCOCC2)[C@H](O)[C@@H]1O)Nc1ccc(F)cc1F 8.7% [at 57.5 µM]
CCn1nc(C)cc1C(=O)N1CCOC[C@H](Oc2cccnc2)C1 -2.79% [at 57.5 µM]
O=c1n(-c2ccc([N+](=O)[O-])cc2)nc2n1CCN(Cc1cccc3ccccc13)C2 6.62%
Cn1cccc1C(=O)N1CC[C@H](NC(=O)NC2CCCCC2)[C@H]1C(=O)N1CCC[C@@H]1C(N)=O 1.12%
N#Cc1ccc(C(=O)N2C[C@@H]3C[C@H](C2)c2c(/C=C/c4ccc(Cl)cc4)ccc(=O)n2C3)cc1 -0.813%
NC(=O)C1(N2CCCCC2)CCN(Cc2cc3n(n2)CCNC3)CC1 58.6%
CC(C)(CO)CNC(=O)c1cnc2c(c1)N([S+](=O)([O-])c1cccnc1)CCC2 2.99% [at 57.5 µM]
Cc1nn(C)c2ncc(C(=O)O)c(NC3CC(c4cc(=O)[nH]cn4)C3)c12 (centres undefined) 7.09%
Oc1cccc(CN2CCCC23CCN(c2ccc(C(F)(F)F)cn2)CC3)c1 -0.547%
O=C(O)CCC(=O)N[C@H]1CCN2C(=O)c3cc(-c4ccc(Cl)cc4)ccc3NC(=O)[C@H]12 12.6% [at 57.5 µM]
